This passage reports activity change, negative = inhibition results from PubChem BioAssay AID1259421 (Broad Institute, 2018).

“And” between values parts separate entries of the source, which are not always exact repeats. Equal values may be shown once. About 610 (9.5%) of roughly 6,400 compounds were called active. The sample holds actives, similar compounds and a random draw of the others, so the mix is not that of the screen. Rule as the data show it: active = activity change below about -70%; inconclusive = no clear call, values can overlap the other calls; inactive = above that. The source holds several records for some structures; these can differ, active in one and inactive in another. Where a SMILES comes first, the peptide text is derived from it. Bridges are numbered along the chain shown (N, C = ends). [ ]: non-standard residue; d: D form. The star is where a group is joined. ξ: configuration not given here. Heptanoyl(6-Me) = CC(C)CCCCC(=O)*; ξDab = NCCC(N)C(=O)O; ξT = CC(O)C(N)C(=O)O

The assay in a line: T. gondii ME49Luc in HeLa cells, luciferase assay, 72 h, no IFN-y (AID 1259421). The settings on record: stronger effect = lower value, concentration not given here.
Consider `COc1cc(/C=C(\C#N)C(N)=O)cc(CSc2nc3ccccc3s2)c1O`, for which the activity change, negative = inhibition is -5% (inactive).
As for `COC(=O)Nc1nc2ccc(C(=O)c3ccccc3)cc2[nH]1`, the activity change, negative = inhibition was -65.6% (inactive) and -76% (active).
Next, `CCCCCCCC/C=C/C(=O)O`: 1.14% (inactive); `CCCOc1ccc(S(=O)(=O)N2CCN(CCO)CC2)cc1-c1nc2c(CCC)cn(CC)c2c(=O)[nH]1`: 0.0881% (inactive); `O=S1(=O)N[C@H]2CCCN2c2ccccc21`: 1.4% (inactive).
The value for `O=C(NCC(=O)N1CC[C@H](NC2CCC(O)(c3ccc(-c4ncccn4)cn3)CC2)C1)c1cccc(C(F)(F)F)c1` (stereo partly drawn) was 13.2% (inactive); that for `C[C@@H]1O[C@@H](Oc2c(-c3cc(O)c(O)c(O)c3)oc3cc(O)cc(O)c3c2=O)[C@@H](O)[C@H](O)[C@H]1O` was 8.81% (inactive).
The value for `CC1(COc2ccc3c(c2)ncn3-c2ccc3cccc(N4CCC(N)CC4)c3n2)COC1` was -73.4% (active); that for `CCN(CC)CC1CCN(c2ncc3ncnc(Nc4ccc(F)c(Cl)c4)c3n2)CC1` was -13.4% (inactive) and 3.34% (inactive); that for `Cc1cn([C@H]2C[C@H](N=[N+]=[N-])[C@@H](CO)O2)c(=O)[nH]c1=O` was -81.6% (active).
Take `Cc1cc(-c2ccc(N=Nc3ccc4c(S(=O)(=O)O)cc(S(=O)(=O)O)c(N)c4c3O)c(C)c2)ccc1N=Nc1ccc2c(S(=O)(=O)O)cc(S(=O)(=O)O)c(N)c2c1O`: the activity change, negative = inhibition was -45.6% (inactive).
Next, `CN(C)CC[C@H](CSc1ccccc1)Nc1ccc(S(=O)(=O)NC(=O)c2ccc(N3CCN(Cc4ccccc4-c4ccc(Cl)cc4)CC3)cc2)cc1[N+](=O)[O-]`: -28.3% (inactive); `Fc1cccc(/C=N/N=C/c2cccc(F)c2)c1`: 8.5% (inactive) and 8.55% (inactive).
The value for `CCn1c(=O)[nH]c2cc(Cl)c(Cl)cc21` was -80.8% (active) and -78.6% (active); that for `C[C@@]12CCc3occc3[C@H]1CC[C@@]13C[C@@H](CC[C@H]12)[C@@](O)(CO)C3` was 14.1% (inactive).
The value for `COc1cc([C@@H]2c3cc4c(cc3[C@@H](O[C@@H]3O[C@@H]5CO[C@@H](C)O[C@H]5[C@H](O)[C@H]3O)[C@H]3COC(=O)[C@H]23)OCO4)cc(OC)c1O` was -10.1% (inactive) and -3.38% (inactive) and 9.65% (inactive); that for `COc1cc2c(cc1OC)C(C(C(=O)N(CCc1ccc(OC)c(OC)c1OC)CCc1ccc(OC)c(OC)c1OC)c1ccccc1)=NCC2` (stereo not drawn) was 23.5% (inactive); that for `CCCCCCCC(=O)O` was 9.6% (inactive) and 5.48% (inactive).
`CCC[C@@H]1C[C@@H](C(=O)N[C@H]([C@H]2O[C@H](SC)[C@H](O)[C@@H](O)[C@H]2O)[C@H](C)O)N(C)C1`: the activity change, negative = inhibition was -17.1% (inactive).
Next, `COC(=O)Nc1nc2ccc(C(=O)c3cccs3)cc2[nH]1`: -78.8% (active) and -71.2% (active); `COc1cccc2c1C(=O)c1c(O)c3c(c(O)c1C2=O)C[C@@](O)(C(=O)CO)C[C@@H]3O[C@H]1C[C@H](N)[C@H](O)[C@H](C)O1`: -78.1% (active) and -79.4% (active).
The value for `O=C(O)CCc1nc2ccccc2[nH]1` was 7.52% (inactive) and 21.6% (inactive); that for `COc1ccc(CCN(C)CCCN2CCc3cc(OC)c(OC)cc3CC2=O)cc1OC` was 10.1% (inactive); that for `CC(C)C1CCC(C(=O)N[C@H](Cc2ccccc2)C(=O)O)CC1` (stereo partly drawn) was 20.3% (inactive).
Next, `CCOc1ccn(-c2ccc(F)cc2)c(=O)c1C(=O)Nc1ccc(Oc2ccnc(N)c2Cl)c(F)c1`: 0.966% (inactive); `Cn1c(=O)c2c(ncn2CCOC(=O)C(C)(C)Oc2ccc(Cl)cc2)n(C)c1=O`: 7.49% (inactive); `CCCCCCCCCc1ccc(OCCOCCOCCOCCOCCOCCOCCOCCOCCO)cc1`: -73.3% (active).
`CN(C)C(=O)c1ccc(S(=O)(=O)c2ccc(NC(=O)C(C)(O)C(F)(F)F)c(Cl)c2)cc1` (stereo not drawn): the activity change, negative = inhibition is -6.06% (inactive).
Consider `CC(=O)N1CCN(CCOc2ccc(C3CCN(C4=Nn5c(nnc5C(F)(F)F)CC4)CC3)cc2)CC1`, for which the activity change, negative = inhibition was 7.85% (inactive).
Next, `Cc1cn(C2CC(N=[N+]=[N-])C(CO)O2)c(=O)[nH]c1=O` (stereo not drawn): 10.1% (inactive).
Next, `CCOC(=O)[C@H](CCc1ccccc1)N[C@H](C)C(=O)N1C2CCCCC2C[C@H]1C(=O)O` (stereo partly drawn): 14.3% (inactive) and 13.5% (inactive).
Next, `CCN(CC)CCOCCOC(=O)C(CC)(CC)c1ccccc1`: 22.3% (inactive); `Cc1ccc(S(=O)(=O)Nc2nc3ccccc3nc2Nc2ccc3nsnc3c2)cc1`: 1.14% (inactive).
In the case of `Nc1nc(=S)c2ncn([C@@H]3O[C@H](CO)[C@@H](O)[C@H]3O)c2[nH]1`, the activity change, negative = inhibition is -79.5% (active).
The value for `COc1cc(/C=C2\CCCN([C@@H](C)c3ccc(F)cc3)C2=O)ccc1-n1cnc(C)c1` was -5.26% (inactive).
The value for `CC(=O)N1CCN(C)CC1` was 1.18% (inactive) and 9.84% (inactive).
The value for `O=C1c2cccc(O)c2C(=O)c2c(O)cc(CO)cc21` was -11.5% (inactive).
As to `CN(C)[C@@H]1CCc2[nH]c3ccc(NC(=O)c4ccc(F)cc4)cc3c2C1`, the activity change, negative = inhibition is 0.289% (inactive) and 6.81% (inactive).
Next, `S=c1nc[nH]c2[nH]ncc12`: -6.21% (inactive); `COc1cccc2c1C(=O)c1c(O)c3c(c(O)c1C2=O)C[C@@](O)(C(C)=O)C[C@@H]3O[C@H]1C[C@H](N)[C@H](O)[C@H](C)O1`: -66.8% (inactive) and -6.1% (inactive) and -91.6% (active).
The value for `c1ccc(-c2ccc(C(c3ccccc3)n3ccnc3)cc2)cc1` (stereo not drawn) was -68.3% (inactive) and -81.5% (active).
Take `NC(N)=NCCC[C@H](N)C(=O)NCC(=O)N[C@@H](CC(=O)O)C(=O)N[C@@H](CO)C(=O)O`: the activity change, negative = inhibition was 12.1% (inactive).
Next, `C/C(=C\c1csc(C)n1)[C@@H]1C[C@@H]2O[C@]2(C)CCC[C@H](C)[C@H](O)[C@@H](C)C(=O)C(C)(C)[C@@H](O)CC(=O)N1`: -94.8% (active).
Next, `CC(C)CCCCC(=O)NC(CCN)C(=O)NC(C(=O)NC(CCN)C(=O)NC1CCNC(=O)C(C(C)O)NC(=O)C(CCN)NC(=O)C(CCN)NC(=O)[C@H](CC(C)C)NC(=O)[C@@H](CC(C)C)NC(=O)C(CCN)NC1=O)C(C)O` (stereo partly drawn) ({Heptanoyl(6-Me)}-[ξDab][ξT][ξDab][ξDab][ξDab][dL]L[ξDab][ξDab][ξT]; lactam 4-C): 5.64% (inactive).
For the compound `O=c1[nH]c(=O)n([C@H]2CC(O)[C@@H](CO)O2)cc1C(F)(F)F` (stereo partly drawn), the activity change, negative = inhibition is 7.06% (inactive).
Regarding `O=C(O)/C=C1\CCCc2ccccc2C1O` (stereo not drawn), the activity change, negative = inhibition is 14% (inactive) and 4.55% (inactive).
Next, `S=c1nc[nH]c2nc[nH]c12`: -59.8% (inactive); `Cc1oncc1C(=O)Nc1ccc(C(F)(F)F)cc1`: 165% (inactive) and 187% (inactive); `COc1cc2nc(N3CCN(C(=O)c4ccco4)CC3)nc(N)c2cc1OC`: 0.803% (inactive) and 4.94% (inactive).
Next, `O=C(O)CCC1CCC(c2cc(F)ccc2F)(S(=O)(=O)c2ccc(Cl)cc2)CC1` (stereo not drawn): 7.06% (inactive); `COc1cccc(OC)c1-c1cc(C(=O)NC2(C(=O)O)C3CC4CC(C3)CC2C4)nn1-c1ccc(C(=O)N(C)CCCN(C)C)cc1C(C)C` (stereo not drawn): -1.72% (inactive); `Cc1[nH]c(/C=C2\C(=O)Nc3ccc(S(=O)(=O)N(C)c4cccc(Cl)c4)cc32)c(C)c1C(=O)N1CCN(C)CC1`: -35.8% (inactive).
The value for `C=CCN1CC(C(=O)N(CCCN(C)C)C(=O)NCC)CC2c3cccc4[nH]cc(c34)CC21` (stereo not drawn) was 5.12% (inactive); that for `CCCC(=O)O` was 16.3% (inactive) and 10.7% (inactive).
`CCN(CC)CC1CCCCN1CC(=O)N1c2ccccc2C(=O)Nc2cccnc21` (stereo not drawn): the activity change, negative = inhibition is 5.74% (inactive) and 8.21% (inactive).
The value for `CN(C)C/C=C/C(=O)Nc1cc2c(Nc3ccc(F)c(Cl)c3)ncnc2cc1O[C@H]1CCOC1` was -87.8% (active); that for `C1=C/COCc2cc(ccc2OCCN2CCCC2)Nc2nccc(n2)-c2cccc(c2)COC/1` was -80.3% (active).
Next, `CC(C)[C@@H](CS(=O)(=O)C(C)C)N1C(=O)[C@@](C)(CC(=O)O)C[C@H](c2cccc(Cl)c2)[C@H]1c1ccc(Cl)cc1`: 5.9% (inactive); `O=C(O)c1cc(=O)c2c3nc4ccccc4oc-3cc(=O)c2[nH]1`: 1.96% (inactive).
The value for `COC(=O)C1[C@H]2C[C@H]3c4[nH]c5ccccc5c4CCN3C[C@@H]2CC[C@@H]1O` (stereo partly drawn) was -3.89% (inactive).
As for `CCOC(=O)Nc1c[n+](N2CCOCC2)no1`, the activity change, negative = inhibition is 8.47% (inactive).
The value for `COc1ccc(C(=O)NCc2ccc(OCCN(C)C)cc2)cc1OC` was -2.71% (inactive).
The value for `CCCCC/C=C\C[C@@H](O)/C=C/C=C/C=C\[C@@H](O)CCCC(=O)O` was 7.41% (inactive); that for `CC(C)c1cc(/C=C(\C#N)C(=O)NCCCc2ccccc2)cc(C(C)C)c1O` was -46.1% (inactive).
With `CC(C)C[C@H](NC(=O)[C@H](Cc1ccccc1)NC(=O)c1cnccn1)B(O)O`, the activity change, negative = inhibition is -73.2% (active) and -72% (active).
Next, `COc1ccc([C@@H]2CC(=O)c3c(O)cc(O[C@@H]4O[C@H](CO[C@H]5O[C@@H](C)[C@H](O)[C@@H](O)[C@H]5O)[C@@H](O)[C@H](O)[C@H]4O)cc3O2)cc1O`: 5.14% (inactive); `O=c1cc[nH]c(=O)[nH]1`: 14.2% (inactive); `CCCCOc1c(C(=O)c2c(F)cc(C)cc2F)cnc2n[nH]cc12`: -88.2% (active).
With `NC(=O)Nc1cc(-c2cccc(F)c2)sc1C(=O)N[C@H]1CCCNC1`, the activity change, negative = inhibition is -74.8% (active) and -87.7% (active).
Consider `Nc1[nH]nc2nnc(-c3c(-c4ccccc4)nn4ccccc34)cc12`, for which the activity change, negative = inhibition is -19.2% (inactive).
The value for `Nc1nc(Cl)nc2c1ncn2C1OC(CO)C(O)C1F` (stereo not drawn) was -87.6% (active); that for `NC1=N[C@H]2[C@H](CS[C@H]2CCCCC(=O)O)N1` was 20.2% (inactive).
Next, `COc1ccc(Nc2ncnc3ccc(OC)cc23)cc1`: 3.66% (inactive) and 3.52% (inactive); `CN1C2CC(OC(=O)C(CO)c3ccccc3)CC1C1OC12` (stereo not drawn): 11.1% (inactive).
The value for `CC(C)(C)NC(=O)[C@H]1CCC2C3CC[C@H]4NC(=O)C=C[C@]4(C)C3CC[C@@]21C` (stereo partly drawn) was -5.92% (inactive).
As for `C[N+](C)(C)CCOP(=O)(O)OC[C@H](O)CO`, the activity change, negative = inhibition is 7.52% (inactive).
Next, `CC1OC(OCC2OC(Oc3c(-c4ccc(O)c(O)c4)oc4cc(O)cc(O)c4c3=O)C(O)C(O)C2O)C(O)C(O)C1O` (stereo not drawn): -9.9% (inactive); `COc1cc2c(Oc3ccc(NC(=O)C4(C(=O)Nc5ccc(F)cc5)CC4)cc3F)ccnc2cc1OCCCN1CCOCC1`: -67.4% (inactive).
